Not all results are given here.
aSyn UTR act = Activators via SNCA 5'UTR binding, MLPCN; alpha-synuclein 5'UTR reporter, activators screen; activity score, % (tested at 7.5 µM), hits read low; actives 7.1% (n = 300,000); AID 1814, 2009; in the data active = activity score below about -60%
Large screens that a line does not name were inactive.

Cc1ccc(NCCC(=O)c2cccc([N+](=O)[O-])c2)c(C)c1	aSyn UTR act -201
N#C/C(=C\c1ccccc1O)C(=O)Nc1cccnc1	aSyn UTR act -107
CC1CC1C(=O)Nc1nc(-c2ccccc2)cs1 (stereo not given)	aSyn UTR act -122
COc1cc(SC)ccc1C(=O)Nc1cccc(C)n1	aSyn UTR act -87.5
Cc1ccc(S(=O)(=O)c2nc(S(C)(=O)=O)sc2N2CCCCCC2)cc1	aSyn UTR act -113
c1ccc(-c2n[nH]c(-c3ccccn3)n2)nc1	aSyn UTR act -63
CN(C)CCNc1ncnc2c1sc1nc(N3CCOCC3)c3c(c12)CC(C)(C)SC3	none
CCc1cc2c(=O)c(-c3ccc4c(c3)OCCO4)coc2cc1OS(C)(=O)=O	aSyn UTR act -116
CCc1cc2c(=O)[nH]c(-c3ccccn3)nc2s1	none
Cc1ccc(-n2ncc3c(N4CCCC(C)C4)ncnc32)c(C)c1 (stereo not given)	aSyn UTR act -125
CCSc1nnc(NC(=O)c2cc3c(s2)CCCC3)s1	aSyn UTR act -187.5
CCOc1ccc(N=C(/C(C(=O)C(=O)N2CCOCC2)=C(/O)c2ccccc2)c2ccccc2)cc1	aSyn UTR act -203
COc1ccccc1N=Cc1c(C)c(C#N)c2[nH]c3ccccc3n2c1=O	aSyn UTR act -89.8
Cc1ccc(-c2csc(NC(=O)c3cccc(S(=O)(=O)N4CCN(C)CC4)c3)n2)cc1	aSyn UTR act -66
C/C(=C\C(=O)c1ccc(C)o1)Nc1ccc2c(c1)OCO2	aSyn UTR act -170
CC(C)c1ccc2c(c1)C1Cc3ccccc3C1N2 (stereo not given)	aSyn UTR act -195.6
O=C(Nc1ccc(Nc2ccccc2)cc1)c1ccco1	aSyn UTR act -150
CCn1c(C(=O)NC2CCC(C)CC2)cc2sccc21 (stereo not given)	aSyn UTR act -87.3
Cc1ccc(NC(=O)C2C3/C=C\CCCCC32)cc1C (stereo not given)	aSyn UTR act -115
COc1ccc(CC(=O)O/N=C(\N)c2ccccn2)cc1	aSyn UTR act -76
c1ccc(-c2csc(Nc3ncccn3)n2)cc1	aSyn UTR act -65.6
CCOc1ccc(NC(=S)Nc2cccc3cnccc23)cc1	aSyn UTR act -89.1
CC(C)(C)C(=O)NC(=S)Nc1cccc(C(=O)O)c1	aSyn UTR act -160.7
COc1ccc(-c2cc(=O)c3ccccc3[nH]2)cc1	aSyn UTR act -79
COc1cccc(C(=O)/C=C/Nc2ccc(NC(C)=O)cc2)c1	aSyn UTR act -124.7
c1ccc(-c2nc3c(ccc4ccccc43)[nH]2)nc1	aSyn UTR act -157
O=C(Nc1cccc2cccnc12)c1cc(F)c(F)cc1Cl	aSyn UTR act -74
O=C(/C=C/c1ccccc1)NC(=S)Nc1ccccc1O	aSyn UTR act -242.0
Cc1ccc(NC(=O)Nc2ccc(Cl)c(Cl)c2)nc1	aSyn UTR act -89.8
COc1cccc2cc(-c3nc4ccccc4[nH]3)c(=O)oc12	aSyn UTR act -157
CCCc1ccc(-c2cc(C(=O)Nc3ccc([N+](=O)[O-])cn3)c3ccccc3n2)cc1	aSyn UTR act -90
O=C(/C=C/c1ccoc1)c1ccccc1O	aSyn UTR act -76
O=C(c1ccccc1)N1CCN(c2ncnc3c(-c4ccccc4)nsc23)CC1	aSyn UTR act -125.0
Clc1c(-c2ccccc2)nc2ccccn12	aSyn UTR act -151.6
Cc1cc(C)cc(NC(=O)c2sc3nc(C)cc(C)c3c2N)c1	aSyn UTR act -136
CCOc1ccc(NC(=O)c2nsc(Cl)c2Cl)cc1	aSyn UTR act -117.3
CC(C)C(=O)Nc1nc(-c2ccc([N+](=O)[O-])cc2)cs1	aSyn UTR act -73.7
O=C(CSc1nnc(-c2ccc(O)cc2)o1)Nc1ccccc1Br	aSyn UTR act -132
Cc1ccccc1Cn1cc(NC(=O)c2cc(-c3ccco3)on2)cn1	aSyn UTR act -76
CC(C)c1nc2oc3c(NCc4ccccn4)ncnc3c2c2c1COC(C)(C)C2	none
CC(Oc1ccc(Br)cc1Cl)C(=O)Nc1ccncc1 (stereo not given)	aSyn UTR act -84
COc1cccc(CN2C(=O)C3(C(C#N)=C(N)OC4=C3C(=O)CCC4)c3ccccc32)c1 (stereo not given)	none
O=C(Nc1nc(-c2nc3ccccc3s2)cs1)c1ccco1	aSyn UTR act -161
CCOC(=O)C1(Cc2cccc(OC)c2)CCCN(C(=O)CCc2cccnc2)C1 (stereo not given)	aSyn UTR act -132.8
CCOC(=O)/C(C#N)=C1/C=CN(c2ccccc2)C=N1	aSyn UTR act -79
Cc1cc2cc(C#N)c(SCC(=O)Nc3nonc3C)nc2cc1C	aSyn UTR act -91.8
COc1cc(/C=C2\Oc3cc(O)ccc3C2=O)ccc1O	aSyn UTR act -194
Nc1c(C(=O)Nc2cccc(F)c2)nnn1-c1ccc2c(c1)OCCO2	aSyn UTR act -101.0
O=[N+]([O-])c1ccc(COc2ccccc2/C=N/O)cc1	aSyn UTR act -132
COCCCNC(=O)COc1ccc(Br)cc1Cl	aSyn UTR act -146
COc1ccc(C(=O)/C=C/C(=O)N(CC(=O)NC2CCCCC2)Cc2cccs2)c(O)c1	none
O=C(O)c1ccccc1C(=O)Nc1ccccc1NC(=O)c1ccccc1C(=O)O	aSyn UTR act -126.0
N#Cc1c(NC(=O)C2CCCO2)sc2c1CCCCCC2 (stereo not given)	aSyn UTR act -98
O=C(Nc1nc2cc3c(cc2s1)OCCO3)c1ccc([N+](=O)[O-])o1	aSyn UTR act -301
Cc1ccc(C(=O)OCC(=O)c2c[nH]c3ccccc23)cc1NC(=O)c1ccco1	aSyn UTR act -70.4
Cc1cccc2sc(N(CCCN(C)C)C(=O)CCc3ccccc3)nc12	none
O=C(NN1CCCCC1)c1cccc(COc2ccc(Cl)cc2)c1	aSyn UTR act -167
COc1cc(O)sc1C=Nc1ccc(Cl)cc1	aSyn UTR act -92.1
Cc1ccc2cc3c(N)c(C(=O)N4CC(=O)Nc5ccccc54)sc3nc2c1	none
c1ccc(-c2cc3ccccc3[nH]2)cc1	aSyn UTR act -139
Cn1ccs/c1=N\C(=O)Nc1cccc(Cl)c1	aSyn UTR act -153.5
CC(C)(C)OC(=O)N/N=C\c1ccc[nH]1	aSyn UTR act -77
C=CCNC(=O)c1nc2ccccc2s1	aSyn UTR act -161
Cc1oc(C(C)(C)C)cc1C(=O)Nc1cccc(C(=O)O)c1	aSyn UTR act -114.0
CCCN(CCC)CCNC(=O)c1cc2c(-c3ccccc3F)nn(C)c2s1	aSyn UTR act -62
NC(=O)c1ccc(-c2ncc(-c3ccccc3)o2)cc1	aSyn UTR act -68
CCC(=O)c1cn(CC(=O)NCc2ccco2)c2ccccc12	aSyn UTR act -65
COCC(=O)Nc1ccc(OCc2ccccc2)cc1	aSyn UTR act -78.6
Cc1cccc(-n2ncc3c(N4CCOCC4)ncnc32)c1	none
O=C(Oc1cccc(NC(=O)c2ccco2)c1)c1cccc(S(=O)(=O)N2CCCC2)c1	aSyn UTR act -72
Cc1c(C(=O)NC2CCC(C)CC2)oc2ccccc12 (stereo not given)	aSyn UTR act -143
N#CC1=C2Sc3ccccc3N2CCCC1=O	aSyn UTR act -171
COc1cc(NC(=O)c2c(OC)cccc2OC)ccc1NC(=O)c1cc2ccccc2o1	aSyn UTR act -205
Cc1cccc(-c2nc(C#N)c(N3CCCCC3)o2)c1	aSyn UTR act -186.8
COc1cc(C=O)ccc1OCCCOc1ccccc1[N+](=O)[O-]	aSyn UTR act -95
CC(C)COC(=O)/C(C#N)=C/c1cn(Cc2ccccc2)c2ccccc12	none
[O-][n+]1onc2c1CCc1c-2nn(-c2ccccc2Cl)[n+]1[O-]	aSyn UTR act -154.9
Cc1cc(C(=O)N/N=C/c2cc(Br)ccc2OC(=O)c2ccc(Br)cc2)n[nH]1	none
CCC(=O)N1CCN(c2ccc(NC(=O)c3ccc([N+](=O)[O-])o3)cc2)CC1	none
OC(CNc1ncnc2sccc12)c1ccccc1 (stereo not given)	aSyn UTR act -97
Cc1ccnc(NC(=O)CCCc2ccccc2)c1	aSyn UTR act -182
COc1ccc(CC(=O)n2nc(-c3ccc(Cl)cc3)nc2NCc2ccco2)cc1	aSyn UTR act -105
Cc1ccc(NC(=O)c2ccc(OC(=O)COc3cccc(Cl)c3)cc2)cc1	aSyn UTR act -130
